Pf growth 48h – P. falciparum growth inhibition at 48 hours (one generation); P. falciparum luciferase growth in erythrocytes, 48 h; 310,000 tested, 5.9% active; AID 504832; Potency, µM (series often up to 28.7 µM), for the others: at the top dose activity change, negative = inhibition, actives largely listed as inhibitors; note: potency is the fitted concentration of half-maximal effect; % is set by controls: 0 for no effect and ±100 for the full control effect
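In quantitative HTS format, infected erythrocytes bearing luciferase-reporter parasites were treated for a single generation at 37 C. Luminescence after adding detection reagent served as the growth measure.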
Pf growth 96h – P. falciparum growth inhibition at 96 hours; P. falciparum luciferase reporter growth, 96 h; Potency, µM (highest dose often 28.7 µM), for the others: top-dose activity change, negative = inhibition, actives largely listed as inhibitors; 320,000 tested, 6.9% active; note: potency is the fitted concentration of half-maximal effect; % is set by controls: 0 for no effect and ±100 for the full control effect
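Two-generation exposure (96 h) targets delayed-death phenotype. Reporter parasites carrying integrated firefly luciferase, in red cells at 2% hematocrit and 0.05% parasitemia final, kept at 37 C, 5% CO2; luminescence loss indicates inhibition.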
Shiga toxin inh – Shiga toxin inhibition | Vero cells, Shiga toxin protein synthesis inhibition reporter | inhibition, % at 38.7 µM | 290,000 tested, 9.2% active; in the data active = inhibition mostly above about 28%, no sharp cut-off; inactive = mostly below about 43%; note: 0% is about no effect
LmPK inhibitor – blocks Leishmania mexicana pyruvate kinase activity; Q27686; 290,000 tested, 0.37% active; Potency, µM (highest dose often 57.5 µM), without a hit: at the top dose activity change, negative = inhibition, most hits filed as inhibitors; purified LmPK, Kinase-Glo ATP luminescence, 1 h; note: potency is the fitted concentration of half-maximal effect; % is set by controls: 0 for no effect and ±100 for the full control effect
Target sequence (Q27686 whole entry, looked up): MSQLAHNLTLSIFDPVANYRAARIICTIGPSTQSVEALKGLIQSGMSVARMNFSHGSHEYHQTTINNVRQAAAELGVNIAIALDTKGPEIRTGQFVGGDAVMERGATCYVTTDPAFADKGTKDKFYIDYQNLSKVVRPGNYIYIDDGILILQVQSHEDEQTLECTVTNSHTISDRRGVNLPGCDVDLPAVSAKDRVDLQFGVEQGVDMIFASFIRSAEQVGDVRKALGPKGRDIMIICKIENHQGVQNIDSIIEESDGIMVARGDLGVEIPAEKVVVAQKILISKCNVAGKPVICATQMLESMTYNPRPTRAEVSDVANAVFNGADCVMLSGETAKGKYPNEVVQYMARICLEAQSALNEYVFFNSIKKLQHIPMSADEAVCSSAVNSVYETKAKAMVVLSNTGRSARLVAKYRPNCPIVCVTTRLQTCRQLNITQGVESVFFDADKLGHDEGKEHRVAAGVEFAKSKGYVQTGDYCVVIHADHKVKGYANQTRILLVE
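Purified LmPK (0.1 nM) converted ADP (0.1 mM) to ATP with PEP (0.5 mM) in imidazole buffer pH 7.2 with KCl and MgCl2, 1 h at room temperature. ATP was read by Kinase-Glo luminescence; data normalized to uninhibited and no-enzyme controls.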
Cycloheximide cs – counter-screen for Shiga toxin inhibitors: cycloheximide protein synthesis inhibition; cell reporter, cycloheximide protein synthesis inhibition counterscreen; max response, %; 300,000 tested, 12% active; AID 2314; in the data active = max response mostly above about 13%, no sharp cut-off; inactive = mostly below about 14%; note: read at 38.3 µM for the half of the compounds with a filed dose; 0% is about no effect
The depositor's hits bear a star. Only some compounds are listed: those with a hit (about 22% of all), similar ones and a draw of the others. Unless noted, calls come from the whole dose curve; as a rule, active = well fitted inhibition curve with a large enough effect; inconclusive = small, poorly fitted or top-dose-only effect, or another doubt; inactive = no such curve, though single readings can be large or run the other way.

Screening CCOc1ccccc1Nc1ncnc2c1cnn2-c1ccccc1 returned Pf growth 48h inconclusive, Pf growth 96h inconclusive, Shiga toxin inh -3, LmPK inhibitor 5% and Cycloheximide cs 9.
Nc1ccc(S(=O)(=O)c2ccc(N)cc2)cc1 was read as Pf growth 48h -1%, Pf growth 96h 5%, Shiga toxin inh -8, LmPK inhibitor 2% and Cycloheximide cs -1.
For O=C(Nc1ccccc1Cl)OC1CCCCC1 the results were Pf growth 48h 37%, Pf growth 96h 50%, Shiga toxin inh 100*, LmPK inhibitor -1% and Cycloheximide cs 22.
Screening COc1ccc2cc3cc(C(=O)N4CCCCC4C)oc3nc2c1 (centres undefined) returned Pf growth 48h -4%, Pf growth 96h inconclusive, Shiga toxin inh 64*, LmPK inhibitor -1% and Cycloheximide cs 34*.
For Cn1ccc(C(=O)Oc2ccc(C(=O)Nc3ccc(F)cc3F)cc2)n1 the results were Pf growth 48h inactive, Pf growth 96h 9%, Shiga toxin inh 53, LmPK inhibitor -21% and Cycloheximide cs 26*.
For O=C(O)c1ccc(NS(=O)(=O)c2cccc(C(=O)Nc3ccccc3[N+](=O)[O-])c2)cc1 the results were Pf growth 48h 4%, Pf growth 96h 0%, Shiga toxin inh -4, LmPK inhibitor 1% and Cycloheximide cs 6.
`O=C1CC(c2c[nH]c3ccccc23)C(=O)N1c1ccccc1` (centres undefined) gave Pf growth 48h 11%, Pf growth 96h 7.4µM*, Shiga toxin inh 18, LmPK inhibitor 1% and Cycloheximide cs -2.
For COc1ccc(OC)c(S(=O)(=O)N2CCC(C(=O)NCCC3=CCCCC3)CC2)c1 the results were Pf growth 48h 13µM*, Pf growth 96h -19%, Shiga toxin inh 25, LmPK inhibitor 4% and Cycloheximide cs -3.
Screening Cc1ccc(NC(=O)C2CC2c2ccccc2)c([N+](=O)[O-])c1 (centres undefined) returned Pf growth 48h 33%, Pf growth 96h inconclusive, Shiga toxin inh 34*, LmPK inhibitor 4% and Cycloheximide cs 35*.
`CCn1cnc2cc(NCc3ccncc3)ccc21` gave Pf growth 48h 10%, Shiga toxin inh 32, LmPK inhibitor 1% and Cycloheximide cs 1.
Screening COC(=O)CSc1nc2cc3c(cc2cc1C#N)OCO3 returned Pf growth 48h 445%, Shiga toxin inh 90*, LmPK inhibitor -2% and Cycloheximide cs 38*.
Screening Clc1ccccc1OCCn1nnc2ccccc21 returned Pf growth 48h 38%, Pf growth 96h -8%, Shiga toxin inh 63*, LmPK inhibitor -1% and Cycloheximide cs 45*.
CCOC(=O)c1c(NC(=O)CSc2nc3ccccc3o2)sc(C(C)=O)c1C was read as Pf growth 48h 33%, Pf growth 96h 49%, Shiga toxin inh 24, LmPK inhibitor 2% and Cycloheximide cs 11.
`Cn1c(N)c(C(=O)CSc2nnc(C3CC3)n2N)c(=O)n(C)c1=O` gave Pf growth 48h 7% and Pf growth 96h 0%.
O=c1c2ccccc2c(C=NC2CCN(Cc3ccccc3)CC2)c(O)n1Cc1ccc2c(c1)OCO2 was read as Pf growth 48h 4.7µM*, Pf growth 96h inconclusive, Shiga toxin inh -10, LmPK inhibitor 7% and Cycloheximide cs 3.
`COc1ccc(Nc2nc(NCc3ccco3)nc(N3CCOCC3)n2)cc1` gave Pf growth 48h inconclusive, Pf growth 96h inconclusive, Shiga toxin inh -11, LmPK inhibitor -2% and Cycloheximide cs 1.
Screening CC(=O)N1CCN(C2c3cccc4cccc(c34)C2NS(=O)(=O)c2ccccc2)CC1 (centres undefined) returned Pf growth 48h inconclusive, Pf growth 96h 13%, Shiga toxin inh -14, LmPK inhibitor -2% and Cycloheximide cs 8.
`COc1ccc(OC)c2sc(NC(=O)C3CC3)nc12` gave Pf growth 96h -24%, Shiga toxin inh -16, LmPK inhibitor -1% and Cycloheximide cs -5.
Screening COC(=O)c1nc2nc(C)cc(C(F)(F)F)n2n1 returned Pf growth 48h 1%, Pf growth 96h 12µM*, Shiga toxin inh -37, LmPK inhibitor -1% and Cycloheximide cs -12.
`Cc1nc2c(-c3ccc(F)cc3)c(C)[nH]n2c(=O)c1Cl` gave Pf growth 48h -2%, Pf growth 96h 5%, Shiga toxin inh -6, LmPK inhibitor -5% and Cycloheximide cs -3.
For Cc1ccc(CN2CCN(/N=C/C(Br)=C\c3ccccc3)CC2)cc1 the results were Pf growth 48h inconclusive, Pf growth 96h 0%, Shiga toxin inh 13, LmPK inhibitor -10% and Cycloheximide cs 9.
Screening Cc1ccc(NNc2c(C)nc3ccccc3nc2=O)cc1 returned Pf growth 48h 16%, Pf growth 96h 19%, Shiga toxin inh 29, LmPK inhibitor 0% and Cycloheximide cs 13.
For Cc1ccc(Cl)cc1NC(=O)c1cccc(OC(F)F)c1 the results were Pf growth 96h -1%, Shiga toxin inh 10, LmPK inhibitor 1% and Cycloheximide cs 9.
Screening COc1ccc(NS(=O)(=O)N2CCOCC2)cc1 returned Pf growth 48h inconclusive, Pf growth 96h inconclusive, Shiga toxin inh -8, LmPK inhibitor -4% and Cycloheximide cs 0.
COc1ccc(Cl)cc1N1C(=O)/C(=C\c2sccc2C)N=C1SCC(=O)NC1CC1 was read as Pf growth 96h 9.3µM*, Shiga toxin inh -13, LmPK inhibitor 7% and Cycloheximide cs -3.
`O=C(c1ccccc1NS(=O)(=O)c1ccc(F)cc1)N1CCOCC1` gave Pf growth 48h 2%, Pf growth 96h 143%, Shiga toxin inh -13, LmPK inhibitor -9% and Cycloheximide cs -1.
For CCN1C(=O)[C@H]2[C@@H](c3ccc(-c4cccc(Cl)c4)c(OC)c3)N[C@@](CC(C)C)(C(=O)OC)[C@H]2C1=O the results were Pf growth 48h 0.33µM* and Pf growth 96h 0.23µM*.
For O=C(CSc1nnc2ccccn12)Nc1ncc(Cl)cc1Cl the results were Pf growth 96h 82%, Shiga toxin inh 36, LmPK inhibitor 0% and Cycloheximide cs 23*.
COc1ccc(F)cc1C(=O)C1CCCN(C(=O)c2cccc(N(C)C)c2)C1 (centres undefined) was read as Pf growth 48h 5.9µM*, Pf growth 96h inconclusive, Shiga toxin inh 26, LmPK inhibitor 1% and Cycloheximide cs 1.
For O=C(Oc1ccccc1)c1ccc2nsnc2c1 the results were Pf growth 48h 77%, Pf growth 96h -3%, Shiga toxin inh 75*, LmPK inhibitor -15% and Cycloheximide cs 53*.
